RORg inh: inhibitors of mouse ROR gamma transcriptional activity; Drosophila S2 Gal4-RORgamma UAS-luciferase reporter, 20 h; Potency, µM (doses to about 53.6 µM), without a hit: at the highest dose activity change, negative = inhibition, hits mostly inhibitors; actives 5.4% (n = 310,000); P51450; also: potency is read from the fitted curve at half-maximal effect; nearly all actives have a fitted effect of over 60% in size
Target sequence (P51450 whole entry, looked up, the tested form may be a part): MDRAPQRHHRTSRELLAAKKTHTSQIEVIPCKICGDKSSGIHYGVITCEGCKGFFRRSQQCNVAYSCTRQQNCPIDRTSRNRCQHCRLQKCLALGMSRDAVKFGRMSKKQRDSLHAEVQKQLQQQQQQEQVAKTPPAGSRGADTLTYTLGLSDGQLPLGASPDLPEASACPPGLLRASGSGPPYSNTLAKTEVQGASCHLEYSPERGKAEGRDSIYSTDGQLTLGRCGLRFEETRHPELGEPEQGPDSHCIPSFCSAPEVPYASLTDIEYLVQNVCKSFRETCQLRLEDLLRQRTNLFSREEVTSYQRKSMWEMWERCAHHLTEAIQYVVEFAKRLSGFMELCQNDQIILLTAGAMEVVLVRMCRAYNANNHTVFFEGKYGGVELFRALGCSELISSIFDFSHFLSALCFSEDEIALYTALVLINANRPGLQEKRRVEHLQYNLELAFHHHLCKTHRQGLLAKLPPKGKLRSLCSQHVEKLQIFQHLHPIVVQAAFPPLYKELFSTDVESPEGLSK
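Schneider cells (Drosophila), stable Gal4 DBD–ROR gamma + UAS-luc; 1 hr cmpd preincubation; Cu2+ induction 700 uM final; 20 hr ambient; luminescence.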
FBPA coupling cs: coupling enzyme interference in Giardia aldolase counter-screen; activity change, negative = inhibition, % at 58.2 µM, hits read low; actives 0.67% (n = 290,000); coupling enzyme system counterscreen, AmpLite Red fluorescence; AID 2472; in the data active = activity change below about -30%
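Fluorescence at 525 nm excitation and 598 nm emission measured inhibition of the coupled detection system without aldolase. Compounds (at 57.5 uM final) were preincubated 10 min at room temperature with coupling enzyme reagent before a 20 min substrate/AmpLite Red step.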
TSHR antagonist: antagonists of human thyroid stimulating hormone receptor. TSHR-expressing cells, TSH-stimulated cAMP HTRF, 2 h; stronger effect = lower value. activity change, negative = inhibition, % at 11.5 µM. actives 0.2% (n = 330,000);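 active = activity change below a set negative limit, meaning inhibition stronger than a set level, cut at about -70% in these data; inconclusive = activity change between two set negative limits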
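Competitive HTRF cAMP read-out (cryptate anti-cAMP antibody, cAMP-d2; 30 min, room temperature) in freshly harvested TSHR cells. Compounds added before TSH at EC80 (4nM final), followed by 2 hours' incubation at 37 deg C.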
ELG1 repair inh: inhibitors of ELG1-dependent DNA repair in HEK293T cells. HEK293T ELG1-luciferase reporter, luminescence, 16 h; DNA damage induced by 5-fluorouridine. Potency, µM (doses to about 46.1 µM), without a hit: top-dose activity change, negative = inhibition, most hits filed as inhibitors. actives 2.3% (n = 330,000); also: potency is read from the fitted curve at half-maximal effect; nearly all actives have a fitted effect of over 55% in size
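DMSO vehicle served as the neutral condition. Each well held 2,000 cells given 5-fluorouridine plus compound; after 16 hr at 37 °C/5% CO2, ONE-Glo was added and luciferase measured 30 min later.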
Gal4-VP16 FLuc: inhibits Gal4-VP16 luciferase reporter, ROR gamma counter-screen; AID 2546; actives 3.5% (n = 310,000); Potency, µM (highest dose often 53.6 µM), for the others: top-dose activity, negative = inhibition, most hits filed as inhibitors; Drosophila S2 Gal4-VP16 UAS-luciferase, luminescence, 20 h;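 also: Gal4-VP16 expression switched on by copper sulfate through the metallothionein promoter; potency is read from the fitted curve at half-maximal effect; nearly all actives have a fitted effect of over 50% in size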
Active calls of the source: *; [ ] = remark or other dose. A selection: hits, their analogues and other compounds. The true share with any hit is near 8%. Unless noted, calls follow the shape of the dose curve; as a rule, active = well fitted curve in the direction sought with a large enough effect; inconclusive = small, poorly fitted or top-dose-only effect, or another doubt; inactive = no such curve, though single readings can be large; an effect the other way counts as inactive or inconclusive. % is scaled to controls: 0 for no effect and ±100 for the full control effect.

Results for C/C(CCc1ccco1)=N\NC(=O)CNc1cccc2ccccc12 ?
RORg inh: 1%; FBPA coupling cs: -55*; TSHR antagonist: 9; ELG1 repair inh: 8%; Gal4-VP16 FLuc: -12%

What do the screens show for `COc1ccccc1-c1nc(NCc2ccccc2)c2ccccc2n1`?
RORg inh: 35µM*; FBPA coupling cs: -1; Gal4-VP16 FLuc: inconclusive

How did Cc1ccc(OCC(=O)Nc2nnc(S(=O)(=O)N3CCC(C)CC3)s2)cc1 do in these assays?
RORg inh: 2%; FBPA coupling cs: 5; TSHR antagonist: 0; ELG1 repair inh: 2%; Gal4-VP16 FLuc: -8%

How did COCCCNC(=S)N/N=C/c1ccc(OC)c(Br)c1 do in these assays?
RORg inh: 1µM*; FBPA coupling cs: 2; TSHR antagonist: 1; ELG1 repair inh: 9%; Gal4-VP16 FLuc: 11µM*

What do the screens show for `CCOC(=O)C1CCN(S(=O)(=O)c2ccc3c(c2)NC(=O)CS3)CC1`?
RORg inh: -18%; TSHR antagonist: 8; ELG1 repair inh: -17%; Gal4-VP16 FLuc: inconclusive

Results for COc1cccc(/C=N/NC(=O)c2cccs2)c1 ?
RORg inh: -40%; FBPA coupling cs: -3; TSHR antagonist: -1; ELG1 repair inh: inconclusive; Gal4-VP16 FLuc: -13%

What do the screens show for `CCCc1c(OCC(O)COc2ccc3c(=O)cc(C(=O)O)oc3c2CCC)ccc(C(C)=O)c1O` (stereo unspecified)?
RORg inh: 27%; FBPA coupling cs: 3; Gal4-VP16 FLuc: -16%

What do the screens show for `CCOc1ccc(NC(=S)NNC(=O)CC(C)O)cc1` (stereo unspecified)?
RORg inh: -15%; FBPA coupling cs: 3; TSHR antagonist: -3; ELG1 repair inh: -7%; Gal4-VP16 FLuc: 1%

How did Cn1c2c(c(=O)n(C)c1=O)C(C(F)(F)F)(C(F)(F)F)N=C(c1ccc(Cl)cc1)N2 do in these assays?
RORg inh: 6.3µM*; FBPA coupling cs: 2; TSHR antagonist: inconclusive; ELG1 repair inh: 0.65µM*; Gal4-VP16 FLuc: 3.2µM*

What do the screens show for `CC(C)[C@H](NC(=O)[C@H](CCCCN)NC(=O)[C@@H](NC(=O)[C@@H]1CCCN1C(=O)[C@H](CCCN=C(N)N)NC(=O)[C@H](CCCN=C(N)N)NC(=O)[C@H](CCCCN)NC(=O)[C@H](CCCCN)NC(=O)CNC(=O)[C@@H](NC(=O)[C@@H]1CCCN1C(=O)[C@@H](N)CCCCN)C(C)C)C(C)C)C(=O)N[C@@H](Cc1ccc(O)cc1)C(=O)N1CCC[C@H]1C(=O)O`?
RORg inh: -23%; FBPA coupling cs: -3; Gal4-VP16 FLuc: -6%

How did N#Cc1cccc(Nc2c3c(nc4ccccc24)CCC3)c1 do in these assays?
RORg inh: -32%; FBPA coupling cs: 0; TSHR antagonist: 0; ELG1 repair inh: inconclusive; Gal4-VP16 FLuc: 1%

Results for Cc1nc(N2CCN(S(=O)(=O)c3ccccc3C#N)CC2)c2c(-c3ccccc3)csc2n1 ?
TSHR antagonist: -79*; ELG1 repair inh: 12µM*

What do the screens show for `O=C(CCC(=O)N1CCN(c2ccccn2)CC1)c1ccc(Cl)s1`?
TSHR antagonist: 38; ELG1 repair inh: inconclusive

Results for CCn1c(=O)c(=O)[nH]c2cc(C(=O)NCc3ccc(F)cc3)ccc21 ?
RORg inh: -14%; FBPA coupling cs: 0; TSHR antagonist: -7; ELG1 repair inh: 7%; Gal4-VP16 FLuc: -5%

How did O=C(NC(=S)Nc1ccc(N2CCCCC2)cc1)c1ccc2c(c1)OCCO2 do in these assays?
RORg inh: 3.5µM*; FBPA coupling cs: 1; TSHR antagonist: -22; ELG1 repair inh: inconclusive; Gal4-VP16 FLuc: 5µM*

Results for CCc1ccc(OCC(=O)NC(NC(=S)Nc2ccccc2OC)C(Cl)(Cl)Cl)cc1 (stereo unspecified) ?
RORg inh: inconclusive; FBPA coupling cs: 3; TSHR antagonist: -7; ELG1 repair inh: inconclusive; Gal4-VP16 FLuc: inconclusive

Results for COc1ccccc1-c1cn[nH]c(=S)n1 ?
RORg inh: 8.9µM*; FBPA coupling cs: 0; TSHR antagonist: -8; ELG1 repair inh: -4%; Gal4-VP16 FLuc: inconclusive

How did CC(C)c1ccccc1NC(=S)NC1CCN(Cc2ccccc2)CC1 do in these assays?
RORg inh: 14µM*; FBPA coupling cs: -1; TSHR antagonist: -2; ELG1 repair inh: -13%; Gal4-VP16 FLuc: 16µM*

What do the screens show for `OCCNc1nc(-c2ccccc2)c2cc(Cl)ccc2n1`?
RORg inh: 12%; FBPA coupling cs: 5; TSHR antagonist: -3; ELG1 repair inh: 10%; Gal4-VP16 FLuc: -4%

How did COC(=O)c1ccc(NC(=O)NC2CCCCC2)cc1 do in these assays?
RORg inh: 9%; FBPA coupling cs: 0; TSHR antagonist: 1; ELG1 repair inh: inconclusive; Gal4-VP16 FLuc: 6%

Results for O=C(N/N=C/c1ccc(Br)s1)Nc1ccccc1 ?
RORg inh: -72%; FBPA coupling cs: 1; TSHR antagonist: -12; ELG1 repair inh: inconclusive; Gal4-VP16 FLuc: inconclusive

Results for COc1ccccc1NS(=O)(=O)c1ccc(NN=C2CCCC2)c([N+](=O)[O-])c1 ?
RORg inh: inconclusive; FBPA coupling cs: 2; TSHR antagonist: -25; ELG1 repair inh: -18%; Gal4-VP16 FLuc: 18µM*

What do the screens show for `O=C(C[C@H]1C/C=C\CC[C@H](Cc2ccc(F)cc2)C(=O)O[C@@H](c2ccccc2)CNC1=O)N[C@H](CO)Cc1ccccc1`?
TSHR antagonist: 17; ELG1 repair inh: 21µM*

How did CC(=O)Nc1nc(C)nc(-c2ccccc2OC(C)=O)n1 do in these assays?
RORg inh: 16%; FBPA coupling cs: 3; TSHR antagonist: 23; ELG1 repair inh: -14%; Gal4-VP16 FLuc: 0%

How did C[C@@H](O)[C@H]1C(=O)N2C(C(=O)O)=C(SCCN=CN)C[C@H]12 do in these assays?
TSHR antagonist: -7

Results for CC(C)(C)c1ccc(C(=O)NCC(=O)NCC(C)(C)N2CCOCC2)cc1 ?
TSHR antagonist: 13; ELG1 repair inh: inconclusive

Results for NC(=O)c1ccccc1C[C@H](C(=O)O)N1C(=O)c2ccc(C(=O)O)cc2C1=O ?
RORg inh: -14%; FBPA coupling cs: -1; TSHR antagonist: 13; Gal4-VP16 FLuc: -1%

How did Cc1ccc(C(=O)NC(=S)Nc2cccnc2Cl)cc1 do in these assays?
RORg inh: 5µM*; FBPA coupling cs: -4; TSHR antagonist: 37; ELG1 repair inh: inconclusive; Gal4-VP16 FLuc: inconclusive

What do the screens show for `COc1ccccc1-c1noc(-c2cc(OC)c(OC)c(OC)c2)n1`?
RORg inh: 45%; FBPA coupling cs: 1; TSHR antagonist: -25; ELG1 repair inh: 12µM*; Gal4-VP16 FLuc: 4%

Source: PubChem BioAssay (National Center for Advancing Translational Sciences (NCATS))
